Source: PubChem BioAssay
NS1 inh: inhibitors of influenza NS1 protein function | Potency, µM (titrated, usually from 46.1 µM), for the others: at the highest dose activity, positive = more growth | 270,000 compounds, 0.4% hits; calls by dose curve; further: potency means the concentration at half of the fitted maximal effect; actives are rising curves; nearly all actives have a fitted effect of over 50% in size
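In this qHTS, NS1 from influenza A is expressed in budding yeast, where it slows growth. Cells are switched from glucose to 2% galactose medium (pH 6.0, -URA), treated with compound, and growth recovery is read at OD600.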
Giardia FBPA inh-1: inhibitors of Giardia lamblia fructose-1,6-bisphosphate aldolase | 290,000 compounds, 0.71% hits | A8B2U2 | Potency, µM (top dose mostly 59.6 µM), for inactives: top-dose activity, negative = inhibition, most hits filed as inhibitors | AID 2451 | purified Giardia FBPA; further: potency means the concentration at half of the fitted maximal effect; on the % scale 0 is the no-effect control and ±100 the full control effect; nearly all actives have a fitted effect of over 55% in size
Target sequence (A8B2U2 whole entry, looked up): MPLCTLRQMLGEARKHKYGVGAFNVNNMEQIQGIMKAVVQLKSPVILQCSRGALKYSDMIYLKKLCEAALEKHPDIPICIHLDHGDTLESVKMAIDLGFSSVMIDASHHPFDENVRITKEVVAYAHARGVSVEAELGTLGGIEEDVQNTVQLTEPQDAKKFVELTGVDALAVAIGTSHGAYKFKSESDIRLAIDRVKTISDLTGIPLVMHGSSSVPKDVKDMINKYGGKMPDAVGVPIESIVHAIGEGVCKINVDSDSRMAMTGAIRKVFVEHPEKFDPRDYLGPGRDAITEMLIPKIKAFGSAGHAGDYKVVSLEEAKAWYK
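40 nM FBPA preincubated 10 min at RT with compound (up to 57.5 uM final), then substrate plus GAPDH/TPI/NAD/arsenate coupling and diaphorase/resazurin added. Fluorescence read after 20 min at RT, 525/598 nm.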
CHX counter: counter-screen for Shiga toxin inhibitors: cycloheximide protein synthesis inhibition; cell reporter, cycloheximide protein synthesis inhibition counterscreen; max response, %; 300,000 compounds, 12% hits; AID 2314; in the data active means max response mostly above about 13%, no sharp cut-off; inactive means mostly below about 14%; further: read at 38.3 µM for the half of the compounds with a filed dose; 0% is about no effect
Shiga inhibitor: Shiga toxin inhibition; Vero cells, Shiga toxin protein synthesis inhibition reporter; inhibition, % at 38.7 µM; 290,000 compounds, 9.2% hits; in the data active means inhibition mostly above about 28%, no sharp cut-off; inactive means mostly below about 43%; further: 0% is about no effect
LmPK inhibitor: inhibitors of Leishmania mexicana pyruvate kinase; AID 1721; Potency, µM (titrated, usually from 57.5 µM), for the others: at the highest dose activity change, negative = inhibition, actives largely listed as inhibitors; 290,000 compounds, 0.37% hits; purified LmPK, Kinase-Glo ATP luminescence, 1 h; Q27686; further: potency means the concentration at half of the fitted maximal effect; on the % scale 0 is the no-effect control and ±100 the full control effect
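ATP generated from ADP (0.1 mM) and PEP (0.5 mM) by 0.1 nM LmPK over 1 h at room temperature (pH 7.2 imidazole buffer) was detected by coupled luciferase luminescence. Values were normalized to uninhibited and no-enzyme wells.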
Giardia growth: Giardia lamblia growth inhibition | shares compounds with Giardia FBPA inh-1 | Giardia lamblia trophozoite growth inhibition | AID 2785 | 1,500 compounds, 5% hits | Potency, µM (series often up to 57.5 µM), without a hit: top-dose activity change, negative = inhibition, most hits filed as inhibitors;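 further: potency means the concentration at half of the fitted maximal effect; trophozoites exposed to compound for 48 h at 37 °C; on the % scale 0 is the no-effect control and ±100 the full control effect; nearly all actives have a fitted effect of over 70% in size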
Mammal cell tox: counter-screen for Giardia aldolase inhibitors: mammalian cell toxicity. shares compounds with Giardia FBPA inh-1. mammalian cell viability counter-screen, qHTS. Potency, µM (doses to about 57.5 µM), without a hit: at the highest dose viability change, negative = toxicity, actives largely listed as inhibitors. 1,500 compounds, 4% hits;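 further: Chinese hamster ovary cells used as mammalian cytotoxicity surrogate; viability measured as cellular ATP by luminescence; potency means the concentration at half of the fitted maximal effect; compound exposure lasted 48 h before reading; on the % scale 0 is the no-effect control and ±100 the full control effect; nearly all actives have a fitted effect of over 60% in size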
Giardia FBPA inh-2: confirmation of Giardia fructose-bisphosphate aldolase inhibitors | Potency, µM (top dose mostly 57.5 µM), inactives show at the top dose activity change, negative = inhibition, usual class: inhibitors | purified Giardia aldolase enzyme activity, qHTS | AID 2787 | 1,500 compounds, 5% hits | shares compounds with Giardia FBPA inh-1; further: potency means the concentration at half of the fitted maximal effect; on the % scale 0 is the no-effect control and ±100 the full control effect; nearly all actives have a fitted effect of over 45% in size
Rabbit FBPA inh: blocks rabbit muscle aldolase in Giardia aldolase selectivity test; Rabbit muscle FBPA enzyme inhibition, selectivity counter-screen; shares compounds with Giardia FBPA inh-1; Potency, µM (titrated, usually from 57.5 µM), for inactives: top-dose activity, negative = inhibition, hits mostly inhibitors; 1,500 compounds, 4% hits; AID 2794; further: potency means the concentration at half of the fitted maximal effect; on the % scale 0 is the no-effect control and ±100 the full control effect; nearly all actives have a fitted effect of over 60% in size
Target sequence (P00883 whole entry, looked up): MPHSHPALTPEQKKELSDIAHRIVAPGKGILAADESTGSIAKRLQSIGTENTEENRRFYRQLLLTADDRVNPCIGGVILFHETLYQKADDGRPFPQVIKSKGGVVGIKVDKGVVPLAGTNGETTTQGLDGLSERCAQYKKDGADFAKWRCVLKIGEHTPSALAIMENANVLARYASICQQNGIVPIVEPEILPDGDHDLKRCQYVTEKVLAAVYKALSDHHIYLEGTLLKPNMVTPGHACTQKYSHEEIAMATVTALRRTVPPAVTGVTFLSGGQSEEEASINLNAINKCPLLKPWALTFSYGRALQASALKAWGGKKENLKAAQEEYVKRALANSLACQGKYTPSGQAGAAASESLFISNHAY
GAPDH counter: GAPDH inhibition flagged for Giardia aldolase hits. Potency, µM (top dose mostly 57.5 µM), inactives show at the highest dose activity change, negative = inhibition, hits mostly inhibitors. GAPDH coupling enzyme counterscreen, biochemical, qHTS. AID 2795. shares compounds with Giardia FBPA inh-1. 1,500 compounds, 6% hits; further: potency means the concentration at half of the fitted maximal effect; on the % scale 0 is the no-effect control and ±100 the full control effect; nearly all actives have a fitted effect of over 55% in size
The depositor's hits bear a star; u = inconclusive; x = no result shown; [ ] = another dose, or the depositor's remark. In the library only some 14% were active in any assay of this set; here they are far more common. Unless noted, the call rests on the fitted dose curve; in most records, active means well fitted curve in the direction sought with a large enough effect; inconclusive means small, poorly fitted or top-dose-only effect, or another doubt; inactive means no such curve, though single readings can be large; an effect the other way counts as inactive or inconclusive.

SMILES	NS1 inh	Giardia FBPA inh-1	CHX counter	Shiga inhibitor	LmPK inhibitor	Giardia growth	Mammal cell tox	Giardia FBPA inh-2	Rabbit FBPA inh	GAPDH counter
NS(=O)(=O)c1ccc(NC(=S)N2CCC(O)CC2)cc1	x	16µM*	-4	-4	0%	u	17%	4%	13%	4%
COc1ccc(OC)c(-c2c3cc(O)c(=O)cc-3oc3cc(O)c(O)cc23)c1	u	u	-5	-3	-22%	x	x	x	x	x
O=C(Nc1nc(-c2ccccn2)cs1)c1ccccc1-n1cnnn1	-11%	7.9µM*	10*	6	-5%	20µM*	u	-4%	-16%	u
COc1cccc(C(=O)Nc2nc(-c3ccc4c(c3)OCO4)cs2)c1	-2%	-6%	3	16	-7%	x	x	x	x	x
O=C(O)c1cc(O)c(O)c(O)c1	x	3.5µM*	x	x	x	-29%[38.3 µM]	40µM*	14µM*	20µM*	25µM*
CC(C)CCn1c(=O)c2ccccc2n2c(=S)[nH]nc12	-13%	29%	-3	1	-5%	x	x	x	x	x
CCOCCCn1c(=O)c2ccccc2n2c(=S)[nH]nc12	6%	13µM*	-2	-7	2%	28%	5%	9%	18%	10%
C=CCNC(=S)/C(=C(\[O-])c1ccc(Cl)cc1)[n+]1ccccc1	0%	13µM*	-1	-3	2%	-21%	4%	-2%	7%	-2%
O=C(O)c1cc(O)c2c(c1)C(=O)c1cc(O)cc(O)c1C2=O	1%	u	-2	14	u	x	x	x	x	x
O=C1c2ccccc2-c2c1cccc2C(=O)N1CCN(C(=O)c2ccco2)CC1	-5%	-6%	2	-3	0%	x	x	x	x	x
Cc1cc(=O)n(CC(=O)O)c2ccccc12	0%	1%	-1	-23	1%	x	x	x	x	x
CCOC(=O)N1CCN(C(=S)NC(=O)c2c(-c3c(Cl)cccc3Cl)noc2C)CC1	x	5%	-1	24	-3%	x	x	x	x	x
COC(CNC(=O)c1ccc(CS(=O)(=O)c2c(Cl)cccc2Cl)o1)OC	6%	4%	-4	-2	3%	x	x	x	x	x
O=C(O)/C=C/C(=O)Nc1ccc(O)cc1	-1%	u	12	2	-5%	16%[38.3 µM]	u	5.2µM*	u	5.8µM*
COC(=O)C(Cc1ccc(O)cc1)NC(=O)c1ccc2c(c1)OCCO2 (centres undefined)	5%	-5%	24	14	-8%	x	x	x	x	x
Cc1ccc(C(=O)Nc2nc(-c3ccccn3)cs2)o1	-10%	13µM*	23*	48*	-5%	u	u	9%	-14%	-16%
O=C(CCCn1ncn2c(cc3occc32)c1=O)NCc1cccc(Cl)c1	-16%	x	6	2	3%	x	x	x	x	x
CCOC(=O)C1CCN(C(=S)Nc2ccc(S(N)(=O)=O)cc2)CC1	-5%	0%	-1	-7	4%	x	x	x	x	x
CCC(C)CCN1C(Nc2ccccc2)=NC[C@@H]1C (some centres undefined)	-10%	4%	1	-10	-5%	x	x	x	x	x
Cc1cc(Cl)ccc1C(=O)C1CCCN(C(=O)c2cncs2)C1 (centres undefined)	-107%	7%	-2	-14	8%	x	x	x	x	x
O=c1cc2oc3cc(O)c(O)cc3c(-c3ccccc3O)c-2cc1O	1%	16µM*	8	-5	-21%	-20%	8%	u	-6%	10%
CCN1CCN(Cc2cc(OC)c(OC)cc2[N+](=O)[O-])CC1	5%	u	-2	8	-2%	x	x	x	x	x
CCOc1ccc(CN(CC)C(=O)Cc2c[nH]c3ccccc23)cc1OC	-3%	4%	-1	-7	-8%	x	x	x	x	x
CCc1ccc(-n2c(=S)sc3c(=O)n(-c4ccccc4)c(SCC(=O)O)nc32)cc1	12%	14%	-2	-6	1%	x	x	x	x	x
COc1cc(CN2CCN(Cc3ccc([N+](=O)[O-])cc3)CC2)c([N+](=O)[O-])cc1OC	x	13µM*	-2	-7	-3%	-17%	9%	u	-23%	-11%
SMILES	NS1 inh	Giardia FBPA inh-1	CHX counter	Shiga inhibitor	LmPK inhibitor	Giardia growth	Mammal cell tox	Giardia FBPA inh-2	Rabbit FBPA inh	GAPDH counter
Cc1cc(C)n(CC(=O)O)c(=O)c1[N+](=O)[O-]	x	7.9µM*	4	16	0%	-25%	19%	-9%	-4%	5%
O=C(Nc1nc(-c2ccccn2)cs1)c1ccc([N+](=O)[O-])o1	-2%	x	16	10	-8%	x	x	8%	-4%	0%
O=c1[nH]c(=S)[nH]c2sccc12	x	7.1µM*	4	-11	6%	-6%[38.3 µM]	-6%	-12%	-15%	-9%
CC1CC(C)(C)CC2(C1)NC(=O)N(CC(=O)Nc1ccc(N3CCCCC3)cc1)C2=O (centres undefined)	13%	x	8	4	1%	x	x	x	x	x
O=C(Nc1nc(-c2ccccn2)cs1)c1ccc2c(c1)OCCO2	9%	18µM*	44*	62*	4%	-24%[10.4 µM]	u	11%	-3%	-11%
CNS(=O)(=O)c1cn(CC(=O)NCc2ccc(N(C)C)cc2)cc1S(=O)(=O)NC	-2%	4%	0	-5	1%	x	x	x	x	x
O=C(O)CCCNc1cc(N2CCN(C(=O)c3ccco3)CC2)c2noc3c2c1C(=O)c1ccccc1-3	22%	3.5µM*	-7	1	-19%	u	-18%	u	u	u
CNc1ccnc(-c2c(C)noc2C)n1	x	-4%	x	x	x	x	x	x	x	x
Cc1onc(-c2c(Cl)cccc2Cl)c1C(=O)NC(=S)N1CCOCC1	2%	4µM*	-2	-14	-28%	-4%[38.3 µM]	u	-6%	5%	3%
COc1cc(/C=C(\C#N)C(=O)c2c[nH]c3ccccc23)cc(OC)c1O	x	7.9µM*	1	28	6%[11.5 µM]	-18%	3%	2µM*	u	u
O=C(O)/C=C/C(=O)Nc1ccc(C(=O)c2ccccc2)cc1	-5%	6%	-1	-12	7%	x	x	x	x	x
N#C/C(=C(/O)CCl)c1nc2c(s1)CCc1ccccc1-2	-28%	14µM*	30*	54*	3%	u	-11%	u	u	-22%
COc1cccc(CN2CC(C(=O)NCc3ccc(C)o3)CCC2=O)c1 (centres undefined)	-5%	18%	-4	8	2%	x	x	x	x	x
CCNC(=S)NS(=O)(=O)c1ccc(F)cc1	-10%	u	-3	-13	0%	4%[38.3 µM]	3%	4%	-1%	2%
